Reference: PubChem BioAssay (EPA / NIEHS)
Results filed as inconclusive are left out. The source made the active and inactive calls. Rule for the calls, unless noted: active = hit-call score of the fitted dose curve at least 0.9, where 1 is the maximum; inactive = score below 0.9.

Columns and labels:
[1] = biological target: human RAR-related Orphan Receptor gamma (RORg), RORC (gene 6097) (UniProt P51449); experiment: ATG_RORg_TRANS: Attagene TRANS-FACTORIAL HepG2 Assay for human RAR-related Orphan Receptor gamma (RORg) (AID 2283011; active = hit-call score of the fitted dose curve at least 0.9, where 1 is the maximum)
Method in brief: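 First, HepG2 liver cells were transfected with GAL4-UAS-driven reporter constructs and the RORg-Gal4 fusion. Next, they were treated with chemical for 24 h. Finally, reporter mRNA was quantified by RT-PCR and capillary electrophoresis, with upward activity fitted against DMSO.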

[2] = biological target: Retinoic acid receptor RXR-alpha (Homo sapiens) (UniProt P19793); experiment: ATG_RXRa_TRANS: Attagene TRANS-FACTORIAL HepG2 Assay for human Retinoid X Receptor alpha (RXRa) (AID 2283012; active = hit-call score of the fitted dose curve at least 0.9, where 1 is the maximum)
Method in brief: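 HepG2 cells transiently transfected with multiplexed GAL4-UAS reporter units and chimeric NR-GAL4 fusions, dosed 24 h. Reporter mRNA measured by RT-PCR, FAM labelling, HpaI digestion and capillary electrophoresis; gain-of-signal fitted relative to DMSO baseline.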

[3] = biological target: human Retinoid X Receptor beta (RXRb), RXRB (gene 6257) (UniProt P28702); experiment: ATG_RXRb_TRANS: Attagene TRANS-FACTORIAL HepG2 Assay for human Retinoid X Receptor beta (RXRb) (AID 2283013; active = hit-call score of the fitted dose curve at least 0.9, where 1 is the maximum)
Method in brief: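 HepG2 cells transiently transfected with multiplexed reporter units driven by GAL4-UAS and exogenous chimeric NR-Gal4 proteins; treated 24 h. Reporter mRNA measured by RT-PCR, 6-FAM labelling and capillary electrophoresis; gain-of-signal fitted versus DMSO baseline.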

[4] = biological target: human Thyroid Receptor alpha (THRa1), THRA (gene 7067) (UniProt P10827); experiment: ATG_THRa1_TRANS: Attagene TRANS-FACTORIAL HepG2 Assay for human Thyroid Receptor alpha (THRa1) (AID 2283014; active = hit-call score of the fitted dose curve at least 0.9, where 1 is the maximum)
Method in brief: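 Reporter transcript induction, read by capillary electrophoresis of 6-FAM-labelled RT-PCR products, reflects activity of a transfected THRa1-Gal4 fusion in HepG2 liver cells. Cells were dosed for 24 h; activity was fitted in the positive direction against DMSO.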

[5] = read-out: Interleukin-1 alpha (IL1a), IL1A (gene 3552); experiment: BSK_BE3C_IL1a: BioMAP Diversity Plus: BE3C Assay for Interleukin-1 alpha (IL1a) Biomarker Activity (AID 2283016); settings: primary human bronchial epithelial cells; actives raise or lower the signal
Method in brief: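 Human primary bronchial epithelial cells (BE3C system) were dosed with compound and IL-1a measured by ELISA 24 h later. Activity was fitted bidirectionally against DMSO baseline; cytotoxicity was tracked in parallel cultures by SRB total-protein staining.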

[6] = read-out: Monocyte Chemoattractant Protein-1 (MCP1), CCL2 (gene 6347); experiment: BSK_3C_MCP1: BioMAP Diversity Plus: 3C Assay for Monocyte Chemoattractant Protein-1 (MCP1) Biomarker Activity (AID 2283017); settings: primary human endothelial cells (HUVEC); actives raise or lower the signal
Method in brief: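 ELISA read-out of MCP-1 from human umbilical vein endothelial cell cultures harvested 24 h post-dosing. Gain or loss of signal was fitted relative to DMSO.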

[7] = read-out: Human Leukocyte Antigen - DR isotype (HLADR), HLA-DRA (gene 3122); experiment: BSK_3C_HLADR: BioMAP Diversity Plus: 3C Assay for Human Leukocyte Antigen - DR isotype (HLADR) Biomarker Activity (AID 2283019); settings: primary human endothelial cells (HUVEC); actives raise or lower the signal
Method in brief: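 ELISA readout of surface HLA-DR on human umbilical vein endothelium, taken 24 h after chemical treatment. Gain- and loss-of-signal were both fitted relative to DMSO.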

[8] = read-out: Interleukin-8 (IL8), CXCL8 (gene 3576); experiment: BSK_3C_IL8: BioMAP Diversity Plus: 3C Assay for Interleukin-8 (IL8) Biomarker Activity (AID 2283020); settings: primary human endothelial cells (HUVEC); actives raise or lower the signal
Method in brief: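 Primary human umbilical vein endothelial cells (3C system) were exposed to test chemical for 24 h, then IL-8 was quantified by ELISA. Responses were fitted bidirectionally against DMSO vehicle as baseline.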

[9] = read-out: Monokine induced gamma interferon (MIG), CXCL9 (gene 4283); experiment: BSK_3C_MIG: BioMAP Diversity Plus: 3C Assay for Monokine induced gamma interferon (MIG) Biomarker Activity (AID 2283021); settings: primary human endothelial cells (HUVEC); actives raise or lower the signal;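 for AC50: MIG protein level measured by immunoassay in the treated endothelial cultures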
Method in brief: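 Primary human umbilical vein endothelial cells in the 3C system were exposed to chemical for 24 h, after which MIG was quantified by ELISA. Activity was fitted bidirectionally against DMSO as negative control and baseline.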

[10] = biological target: human Vitamin D Receptor (VDR), VDR (gene 7421) (UniProt P11473); experiment: ATG_VDR_TRANS: Attagene TRANS-FACTORIAL HepG2 Assay for human Vitamin D Receptor (VDR) (AID 2283022; active = hit-call score of the fitted dose curve at least 0.9, where 1 is the maximum)
Method in brief: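 Steps: transfect HepG2 with GAL4-UAS-driven reporter constructs; dose compounds 24 h; isolate RNA, reverse-transcribe, PCR-amplify with 6-FAM-labelled primer extension and HpaI digestion; quantify fragments by capillary electrophoresis relative to DMSO.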

[11] = BSK_3C_SRB: Viability Assessment in the BioMAP Diversity Plus: 3C Assay (AID 2283023); settings: primary human endothelial cells (HUVEC);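 note: fitted both ways against DMSO so a hit may be signal rise or drop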
Method in brief: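 Absorbance at 560 nm of sulforhodamine B-stained (0.1%) total protein served as a cytotoxicity readout in human umbilical vein endothelial cells, 24 h after chemical treatment. Signal was fitted bidirectionally relative to DMSO.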

[12] = read-out: Matrix Metallopeptidase 1 (MMP1), MMP1 (gene 4312); experiment: BSK_BE3C_MMP1: BioMAP Diversity Plus: BE3C Assay for Matrix Metallopeptidase 1 (MMP1) Biomarker Activity (AID 2283024); settings: primary human bronchial epithelial cells; actives raise or lower the signal
Method in brief: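 Primary human bronchial epithelial cells were dosed with test chemicals, and MMP1 levels were measured by ELISA 24 h later. Data were fitted bidirectionally against DMSO as the negative control and activity baseline.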

[13] = BSK_3C_Vis: BioMAP Diversity Plus: 3C Assay for Morphology Visualization (AID 2283025); settings: primary human endothelial cells (HUVEC);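 note: fitted both ways so gain or loss versus DMSO counts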
Method in brief: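 Human umbilical vein endothelial cells in the 3C system were imaged by light microscopy 24 h after chemical dosing to record cell morphology. Activity was fitted bidirectionally against DMSO as negative control and baseline; the endpoint serves as a background control.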

[14] = read-out: Pselectin, SELP (gene 6403); experiment: BSK_4H_Pselectin: BioMAP Diversity Plus: 4H Assay for Pselectin Biomarker Activity (AID 2283026); settings: primary human endothelial cells (HUVEC); actives raise or lower the signal
Method in brief: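 Primary human umbilical vein endothelial cells were exposed to test chemical for 24 h, then cell-surface P-selectin was quantified by ELISA. Activity was fitted bidirectionally against DMSO as negative control and baseline.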

[15] = BSK_4H_SRB: Viability Assessment in the BioMAP Diversity Plus: 4H Assay (AID 2283027); settings: primary human endothelial cells (HUVEC);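 note: cells exposed to compound for 24 h before staining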;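 for AC50: curves fitted both ways versus DMSO so AC50 may be loss or gain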
Method in brief: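 Human umbilical vein endothelial cells, 24 h after chemical dosing; total protein measured by 0.1% sulforhodamine B staining after 10% TCA fixation, read at 560 nm. Bidirectional fitting against DMSO.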

[16] = BSK_BE3C_SRB: Viability Assessment in the BioMAP Diversity Plus: BE3C Assay (AID 2283028); settings: primary human bronchial epithelial cells;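 for AC50: fitted both ways so AC50 may mark signal gain or loss versus DMSO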
Method in brief: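 Cells (human bronchial epithelial, primary) are treated with chemicals, and after 24 h the parallel cultures are fixed in 10% TCA. These are then stained with 0.1% SRB and read at 560 nm. Gain or loss of signal is fitted relative to DMSO.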

[17] = read-out: Thrombomodulin, THBD (gene 7056); experiment: BSK_3C_Thrombomodulin: BioMAP Diversity Plus: 3C Assay for Thrombomodulin Biomarker Activity (AID 2283029); settings: primary human endothelial cells (HUVEC); actives raise or lower the signal
Method in brief: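 Primary human umbilical vein endothelial cells (3C system) were exposed to chemical for 24 h, then thrombomodulin levels were measured by ELISA. Activity was fitted bidirectionally against the DMSO negative control as baseline.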

[18] = read-out: Urokinase-type plasminogen activator receptor (uPAR), PLAUR (gene 5329); experiment: BSK_4H_uPAR: BioMAP Diversity Plus: 4H Assay for Urokinase-type plasminogen activator receptor (uPAR) Biomarker Activity (AID 2283030); settings: primary human endothelial cells (HUVEC); actives raise or lower the signal
Method in brief: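 Cell-surface uPAR ELISA signal, measured 24 h after dosing human umbilical vein endothelial cells, was analyzed with bidirectional fitting relative to DMSO. Parallel SRB staining of total protein tracked overt cytotoxicity.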

[19] = read-out: Monocyte Chemoattractant Protein-1 (MCP1), CCL2 (gene 6347); experiment: BSK_4H_MCP1: BioMAP Diversity Plus: 4H Assay for Monocyte Chemoattractant Protein-1 (MCP1) Biomarker Activity (AID 2283018); settings: primary human endothelial cells (HUVEC); actives raise or lower the signal
Method in brief: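 Human umbilical vein endothelial cells (4H system) dosed with chemical; MCP-1 measured by ELISA 24 h after dosing. Bidirectional curve fitting against DMSO negative control as baseline; parallel SRB total-protein staining tracks overt cytotoxicity.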

[20] = read-out: E-selectin (Homo sapiens) (UniProt P16581); experiment: BSK_3C_Eselectin: BioMAP Diversity Plus: 3C Assay for Eselectin Biomarker Activity (AID 2283015); settings: primary human endothelial cells (HUVEC); actives raise or lower the signal;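 note: cell surface E-selectin protein quantified by ELISA 24 h after dosing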
Method in brief: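 ELISA read-out of E-selectin on endothelial monolayers after 24 h chemical treatment. Human umbilical vein primary cells served as the system, with DMSO defining baseline activity for bidirectional fitting.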

Measured: AC50

Chain of Retinoic acid receptor RXR-alpha (Homo sapiens) (P19793 whole entry, looked up, the tested form may be a part): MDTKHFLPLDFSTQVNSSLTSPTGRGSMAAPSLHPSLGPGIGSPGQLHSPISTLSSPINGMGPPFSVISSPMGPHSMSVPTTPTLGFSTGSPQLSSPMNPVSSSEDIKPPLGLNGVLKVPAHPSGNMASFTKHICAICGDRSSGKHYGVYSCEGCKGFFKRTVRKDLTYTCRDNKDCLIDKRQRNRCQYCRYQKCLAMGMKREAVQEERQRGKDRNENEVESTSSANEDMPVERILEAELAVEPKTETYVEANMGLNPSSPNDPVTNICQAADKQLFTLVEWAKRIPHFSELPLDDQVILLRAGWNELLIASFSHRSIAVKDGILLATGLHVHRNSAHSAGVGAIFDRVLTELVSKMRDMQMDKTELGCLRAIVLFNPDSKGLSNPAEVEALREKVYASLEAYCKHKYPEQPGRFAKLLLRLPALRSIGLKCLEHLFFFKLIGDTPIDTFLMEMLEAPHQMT
Chain of human RAR-related Orphan Receptor gamma (RORg), RORC (gene 6097) (P51449 whole entry, looked up, the tested form may be a part): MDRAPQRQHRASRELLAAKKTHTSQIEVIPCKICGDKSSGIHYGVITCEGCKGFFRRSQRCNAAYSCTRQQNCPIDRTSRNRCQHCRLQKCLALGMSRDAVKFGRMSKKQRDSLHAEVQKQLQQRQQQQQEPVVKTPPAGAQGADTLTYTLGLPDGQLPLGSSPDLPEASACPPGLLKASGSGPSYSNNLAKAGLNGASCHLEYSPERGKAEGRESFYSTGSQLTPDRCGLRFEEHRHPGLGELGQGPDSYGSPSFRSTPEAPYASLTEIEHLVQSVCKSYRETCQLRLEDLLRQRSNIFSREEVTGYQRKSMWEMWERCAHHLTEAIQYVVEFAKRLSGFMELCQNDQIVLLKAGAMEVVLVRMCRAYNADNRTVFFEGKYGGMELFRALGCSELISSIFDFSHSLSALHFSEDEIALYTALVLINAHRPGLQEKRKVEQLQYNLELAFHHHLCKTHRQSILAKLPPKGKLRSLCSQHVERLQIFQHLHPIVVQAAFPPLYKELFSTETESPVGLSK
Chain of human Vitamin D Receptor (VDR), VDR (gene 7421) (P11473 whole entry, looked up, the tested form may be a part): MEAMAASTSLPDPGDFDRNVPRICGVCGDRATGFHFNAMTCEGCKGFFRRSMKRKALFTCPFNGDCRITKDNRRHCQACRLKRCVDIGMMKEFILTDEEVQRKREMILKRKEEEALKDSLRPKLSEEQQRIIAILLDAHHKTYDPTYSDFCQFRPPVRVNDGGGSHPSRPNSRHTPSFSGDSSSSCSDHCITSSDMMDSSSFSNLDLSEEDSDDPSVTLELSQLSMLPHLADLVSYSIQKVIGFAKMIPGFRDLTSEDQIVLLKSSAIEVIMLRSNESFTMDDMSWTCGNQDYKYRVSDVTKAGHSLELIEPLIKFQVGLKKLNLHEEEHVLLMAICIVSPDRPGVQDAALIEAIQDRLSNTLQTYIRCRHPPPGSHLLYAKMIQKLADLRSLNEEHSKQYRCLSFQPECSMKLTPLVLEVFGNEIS
Chain of human Retinoid X Receptor beta (RXRb), RXRB (gene 6257) (P28702 whole entry, looked up, the tested form may be a part): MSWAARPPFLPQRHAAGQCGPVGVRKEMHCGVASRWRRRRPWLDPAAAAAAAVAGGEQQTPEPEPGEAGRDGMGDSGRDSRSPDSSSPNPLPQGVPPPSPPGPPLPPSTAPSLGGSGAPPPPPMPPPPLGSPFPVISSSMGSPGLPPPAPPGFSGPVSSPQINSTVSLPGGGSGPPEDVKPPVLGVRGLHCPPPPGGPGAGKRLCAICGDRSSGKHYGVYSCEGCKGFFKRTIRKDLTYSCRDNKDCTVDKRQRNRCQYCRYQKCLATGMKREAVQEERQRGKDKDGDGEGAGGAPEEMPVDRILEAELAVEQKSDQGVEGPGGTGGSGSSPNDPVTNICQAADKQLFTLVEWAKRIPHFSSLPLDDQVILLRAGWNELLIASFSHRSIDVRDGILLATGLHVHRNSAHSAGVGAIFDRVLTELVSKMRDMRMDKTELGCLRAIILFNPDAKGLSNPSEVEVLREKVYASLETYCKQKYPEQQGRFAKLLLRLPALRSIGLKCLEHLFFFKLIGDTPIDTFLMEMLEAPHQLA
Chain of human Thyroid Receptor alpha (THRa1), THRA (gene 7067) (P10827 whole entry, looked up, the tested form may be a part): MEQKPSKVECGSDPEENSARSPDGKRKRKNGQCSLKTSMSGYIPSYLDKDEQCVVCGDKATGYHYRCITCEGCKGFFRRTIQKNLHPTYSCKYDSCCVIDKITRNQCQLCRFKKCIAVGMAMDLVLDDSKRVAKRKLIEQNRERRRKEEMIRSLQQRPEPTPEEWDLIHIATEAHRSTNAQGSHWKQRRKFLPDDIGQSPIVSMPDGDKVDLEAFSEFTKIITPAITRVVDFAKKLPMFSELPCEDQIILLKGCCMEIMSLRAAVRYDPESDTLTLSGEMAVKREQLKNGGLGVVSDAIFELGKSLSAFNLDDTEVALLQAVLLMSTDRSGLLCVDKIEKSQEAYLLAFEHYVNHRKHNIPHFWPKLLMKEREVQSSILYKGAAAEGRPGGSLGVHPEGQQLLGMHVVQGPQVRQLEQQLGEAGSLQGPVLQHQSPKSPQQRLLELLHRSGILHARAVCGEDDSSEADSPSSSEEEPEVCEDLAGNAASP
Chain of E-selectin (Homo sapiens) (P16581 whole entry, looked up): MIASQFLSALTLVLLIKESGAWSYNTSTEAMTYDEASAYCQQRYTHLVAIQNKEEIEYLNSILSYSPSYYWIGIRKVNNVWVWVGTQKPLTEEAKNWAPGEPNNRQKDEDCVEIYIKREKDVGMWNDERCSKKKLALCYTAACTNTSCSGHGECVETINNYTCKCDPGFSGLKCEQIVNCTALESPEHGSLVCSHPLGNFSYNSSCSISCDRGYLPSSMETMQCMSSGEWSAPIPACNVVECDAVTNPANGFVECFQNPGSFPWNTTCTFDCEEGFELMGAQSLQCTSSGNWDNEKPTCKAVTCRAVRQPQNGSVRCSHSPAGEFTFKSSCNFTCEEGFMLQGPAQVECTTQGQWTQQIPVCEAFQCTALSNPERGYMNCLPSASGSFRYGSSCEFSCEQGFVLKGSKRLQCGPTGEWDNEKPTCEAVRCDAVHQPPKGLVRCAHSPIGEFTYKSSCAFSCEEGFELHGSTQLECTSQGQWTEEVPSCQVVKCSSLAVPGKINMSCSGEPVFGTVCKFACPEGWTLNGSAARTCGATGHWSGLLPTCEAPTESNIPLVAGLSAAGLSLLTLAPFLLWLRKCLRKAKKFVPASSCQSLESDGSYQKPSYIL

CC(C)=CC1C(C(=O)OCN2C(=O)C3=C(CCCC3)C2=O)C1(C)C (configuration not stated)
active: [6] 7.53 µM | [7] 27.9 µM | [11] 27.2 µM | [12] 11.3 µM | [14] 20 µM | [18] 8.64 µM
inactive: [1] | [2] | [3] | [4] | [5] | [8] | [9] | [10] | [13] | [15] | [16] | [17]

CC(=NC#N)N(C)Cc1ccc(Cl)nc1
active: [15] 7.17 µM
inactive: [1] | [2] | [3] | [5] | [6] | [19] | [7] | [8] | [9] | [10] | [11] | [12] | [13] | [14] | [16] | [17] | [18]

CC(C1CC1)C(O)(Cn1cncn1)c1ccc(Cl)cc1 (configuration not stated)
inactive: [1] | [2] | [3] | [20] | [5] | [6] | [19] | [7] | [8] | [9] | [11] | [12] | [13] | [14] | [15] | [16] | [17] | [18]

CCOC(=O)COc1cc(-c2nn(C)c(OC(F)F)c2Cl)c(F)cc1Cl
active: [14] 6.73 µM
inactive: [1] | [2] | [3] | [4] | [5] | [6] | [7] | [8] | [9] | [10] | [11] | [12] | [13] | [15] | [16] | [17] | [18]

CC[C@H](C)[C@H]1O[C@]2(C=C[C@@H]1C)C[C@@H]1C[C@@H](C/C=C(\C)[C@@H](O[C@H]3C[C@H](OC)[C@@H](O[C@H]4C[C@H](OC)[C@@H](NC)[C@H](C)O4)[C@H](C)O3)[C@@H](C)/C=C/C=C3\CO[C@@H]4[C@H](O)C(C)=C[C@@H](C(=O)O1)[C@]34O)O2
inactive: [1] | [2] | [10]
active: [5] 7.71 µM | [6] 3.66 µM | [19] 2.88 µM | [7] 3.38 µM | [8] 6.22 µM | [9] 9.14 µM | [11] 2.43 µM | [12] 11.9 µM | [13] 1.61 µM | [14] 1.77 µM | [15] 5.17 µM | [16] 2.87 µM | [17] 1.88 µM | [18] 1.73 µM

CSc1nc(NC(C)C)nc(NC(C)C)n1
active: [11] 14 µM
inactive: [1] | [2] | [3] | [5] | [6] | [19] | [7] | [8] | [9] | [10] | [12] | [13] | [14] | [15] | [16] | [17] | [18]
